# According to the OligoGym collection:
# Experiments:
# Assay in all cases: pooled miR-30 sensor sort-seq; sequence = guide strand
# Settings in all cases: shRNA
# IL10 = target: IL10
# IKBKAP = target: IKBKAP
# IKBKG = target: IKBKG
# IKBKB = target: IKBKB
# IL12RB2 = target: IL12RB2
# IL16 = target: IL16
# IL13RA1 = target: IL13RA1
# Also: reference of the scale not given here.
sequence,measurement,setting,value
TTTAACAACAAGTTGTCCAGCT,sensor-assay potency score (higher = more potent),IL10,0.786
TTCTGAACCAATGAGCACCGTC,sensor-assay potency score (higher = more potent),IKBKAP,-0.483
TTGCTCTTGTTTTCACAGGGAA,sensor-assay potency score (higher = more potent),IL10,-0.544
TCACAATCTTGTGCTGCTCGGC,sensor-assay potency score (higher = more potent),IKBKG,-0.555
TTGCAGTAGAATTGGGACCTAG,sensor-assay potency score (higher = more potent),IKBKAP,-0.443
TTCTATAATATCCAGTCTGTTA,sensor-assay potency score (higher = more potent),IKBKAP,-1.24
TGTGGTTGTCGTATTCTTGGAA,sensor-assay potency score (higher = more potent),IKBKG,0.455
TTCAGTTTGCTGTACTCCCTCT,sensor-assay potency score (higher = more potent),IKBKG,-0.286
TTCCTCATGTCCTCGATCCTGG,sensor-assay potency score (higher = more potent),IKBKG,-0.0606
TCGTATTCTTGGAAGAGCTGGT,sensor-assay potency score (higher = more potent),IKBKG,0.277
TTTGTCTATAGTAAACCGCTGA,sensor-assay potency score (higher = more potent),IKBKAP,-0.157
TTCTTCTGTTGATCTTTGGTGG,sensor-assay potency score (higher = more potent),IKBKAP,-0.174
TAGCATCGCAGACAAGGTCTAT,sensor-assay potency score (higher = more potent),IKBKAP,-0.408
TTGCACATGAGGAACTCCTTCT,sensor-assay potency score (higher = more potent),IKBKG,0.171
ATTAAAGGCATTCTTCACCTGC,sensor-assay potency score (higher = more potent),IL10,-0.126
TCTTCGTGACATCTTCTTCTTT,sensor-assay potency score (higher = more potent),IKBKAP,-0.422
ATCTCGGAGATCTCGAAGCATG,sensor-assay potency score (higher = more potent),IL10,-1.73
TAGTCTCCTGTACAGCTCCCTT,sensor-assay potency score (higher = more potent),IKBKB,-1.81
AACAACAAGTTGTCCAGCTGAT,sensor-assay potency score (higher = more potent),IL10,0.182
TTAGTGGCAGCCTCCAAGCGAC,sensor-assay potency score (higher = more potent),IKBKG,-1.14
TTGTACAGGATTAACTTGTTAC,sensor-assay potency score (higher = more potent),IL12RB2,-0.744
TAACAACAAGTTGTCCAGCTGA,sensor-assay potency score (higher = more potent),IL10,0.191
TAGGCTTCTATGTAGTTGATGA,sensor-assay potency score (higher = more potent),IL10,-0.258
TTTAGGAACAACCTTTTGCTGG,sensor-assay potency score (higher = more potent),IL16,-0.755
TTTCTCCTGATGACAATCGTGA,sensor-assay potency score (higher = more potent),IL16,-0.801
TTTGTTCTGAGGCTGCTCCTTT,sensor-assay potency score (higher = more potent),IL16,0.156
TGAAAGAAAGTCTTCACTCTGC,sensor-assay potency score (higher = more potent),IL10,0.368
TTGCAGACAAACAAGGTTGTAC,sensor-assay potency score (higher = more potent),IL12RB2,0.163
TTAACAACAAGTTGTCCAGCTG,sensor-assay potency score (higher = more potent),IL10,-0.0308
TTCTTATCTTGTTTGTCGCCAA,sensor-assay potency score (higher = more potent),IL13RA1,-0.0977
